From PubChem BioAssay (NCI)
This is part of a sample that, as a whole, favours compounds with a hit. Of some 83,000 tested, about 20% had one in any assay.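 Each cell line was grown in a 96-well plate and treated with one concentration of compound for 48 hours. Values below 10 were considered active.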 Values without a mark were called inactive. The source made the active and inactive calls.

Experiments:
Assay in all cases: NCI-60 one-dose screen, 48 h (100 = growth as untreated, 0 = no growth, -100 = all killed)
Details in all cases: 10 µM unless noted
DU-145 prostate = system: DU-145 prostate
K-562 leukemia = system: K-562 leukemia
MALME-3M melanoma = system: MALME-3M melanoma
MDA-MB-231 breast = system: MDA-MB-231 breast
RXF 393 renal = system: RXF 393 renal
SF-268 CNS = system: SF-268 CNS
SF-295 CNS = system: SF-295 CNS
SF-539 CNS = system: SF-539 CNS
UACC-257 melanoma = system: UACC-257 melanoma
M14 melanoma = system: M14 melanoma
HCT-15 colon = system: HCT-15 colon
HT29 colon = system: HT29 colon
SNB-75 CNS = system: SNB-75 CNS
SNB-19 CNS = system: SNB-19 CNS
U251 CNS = system: U251 CNS
PC-3 prostate = system: PC-3 prostate
SK-MEL-5 melanoma = system: SK-MEL-5 melanoma
UACC-62 melanoma = system: UACC-62 melanoma
LOX IMVI melanoma = system: LOX IMVI melanoma
SK-MEL-28 melanoma = system: SK-MEL-28 melanoma

Row | SMILES | growth (DU-145 prostate) | growth (K-562 leukemia) | growth (MALME-3M melanoma) | growth (MDA-MB-231 breast) | growth (RXF 393 renal) | growth (SF-268 CNS) | growth (SF-295 CNS) | growth (SF-539 CNS) | growth (UACC-257 melanoma) | growth (M14 melanoma) | growth (HCT-15 colon) | growth (HT29 colon) | growth (SNB-75 CNS) | growth (SNB-19 CNS) | growth (U251 CNS) | growth (PC-3 prostate) | growth (SK-MEL-5 melanoma) | growth (UACC-62 melanoma) | growth (LOX IMVI melanoma) | growth (SK-MEL-28 melanoma)
1 | CC(=O)/C(N=Nc1ccc2oc(=O)ccc2c1)=C(\C)O | 48.5% | 9.96% (active) | 58.3% | 61.2% | 51.6% | 45.7% | 22.5% | 51.5% | 37.5% | 35.7% | 16.5% | 24.4% | 67.8% | 29% | 23.3% | 20.7% | 9.01% (active) | 33.8% | 19% | 47.3%
2 | C#C[C@]1(O)CC[C@H]2[C@@H]3CC=C4c5sc(Nc6cccc(F)c6)nc5CC[C@]4(C)[C@H]3CC[C@@]21C | 31.3% | 0.936% (active) | 38.3% | 30.6% | -50.8% (active) | 37.1% | -51.9% (active) | -10.8% (active) | 44% | 11% | -28.6% (active) | -23.3% (active) | 24.1% | 35.8% | 10% | 19.2% | 42.6% | 5.77% (active) | -57.6% (active) | 13.8%
3 | Cc1[nH]c(C(=O)Nc2ccccc2OCc2cccc(C(=O)NCCN)c2)cc1Cl | 36.5% | 2.16% (active) | 83.3% | 96% | 96.3% | 88.3% | 101% | 97.2% | 99.4% | 85.5% | 106% | 69.4% | 74.4% | 85.8% | 53.3% | 96.5% | 99.3% | 68.4% | 35.6% | 37.6%
4 | CC(C)(C)Nc1nc2c(OCCc3ccccc3)cccn2c1-c1ccc([N+](=O)[O-])cc1 | 86.2% | 39.7% | 83.6% | 80.9% | 63.5% | 71.2% | 43.8% | 76.5% | 88.7% | 60.5% | 15.8% | 52.3% | 88.1% | 78.4% | 62.6% | 49.1% | 74.8% | 57.5% | 54.7% | 76.2%
5 | COc1ccc(/C(=N\NC(N)=S)c2ccc(Cl)cc2)cc1OC | 37.5% | 19% | 30.8% | 16.8% | 25.1% | 45% | 13.4% | 14.2% | 42.9% | -4.37% (active) | 16% | -1.79% (active) | -8.75% (active) | 24.1% | 22.4% | 36.4% | 21.9% | 18.9% | 40.5% | 47.6%
6 | CCOC(=O)c1cnc2c(-c3ccc(Cl)c(Cl)c3)cnn2c1 | 104% | 21.7% | 75.7% | 81.5% | 79.7% | 92.7% | 82.9% | 85.9% | 81.9% | 60% | 40.8% | 56.8% | 59.9% | 82.5% | 80.4% | 73% | 79.8% | 60.8% | 79% | 80.4%
7 | CC(C)C(/C=C/c1[nH]ncc1-c1cc(Cl)ccc1O)N1CCOCC1 (stereo not given) | 100% | 82.3% | 106% | 106% | 88.3% | 88.5% | 96% | 97.5% | 103% | 97.5% | 94.9% | 104% | 65.3% | 99.5% | 97.3% | 84.7% | 95% | 87.1% | 98.8% | 98.9%
8 | CC(C)(C)c1cc(NC(=O)Nc2ccc(-c3cn4c5c(sc4n3)CCc3cn(CCCN4CCCCC4)cc3-5)cc2)no1 | -96.4% (active) | 3.01% (active) | -79.1% (active) | -77.3% (active) | -71.6% (active) | -58.2% (active) | -53.6% (active) | -92.1% (active) | 51.3% | -93.6% (active) | -82.7% (active) | -50.7% (active) | 39.5% | -83.5% (active) | -86.3% (active) | -74.8% (active) | -51.9% (active) | 98% | -96.2% (active) | -89.8% (active)
9 | CN1c2ccccc2Sc2cc(/C=N/Nc3ccnc4cc(Cl)ccc34)ccc21 | 103% | -7.83% (active) | 94.7% | 98.5% | 82.2% | 99.4% | 98.7% | 103% | 96.3% | 92.7% | 50.2% | 76.5% | 104% | 94.8% | 80.7% | 88.6% | 94.7% | 101% | 47.7% | 103%
10 | Cc1ccc(-c2csc(N/N=C/c3cccs3)n2)cc1 | 100% | 74.4% | 88.8% | 92.5% | 115% | 106% | 92.8% | 104% | 97.1% | 90.4% | 59.1% | 99.4% | 81.9% | 101% | 85.8% | 68.2% | 72.8% | 88.9% | 94.5% | 102%
11 | O=C(/C=C/c1ccccc1)c1cccc(O)c1 | 105% | 71.6% | 104% | 105% | 92.4% | 104% | 98.3% | 103% | 101% | 95.1% | 89.3% | 110% | 81.8% | 96.1% | 91.2% | 94.2% | 96.9% | 81.1% | 66.1% | 104%
12 | C#Cc1nc(/C=C/C(=O)NO)cs1 | -59.8% (active) | 10.2% | -30.5% (active) | -48.6% (active) | -68.9% (active) | 52.9% | 46.3% | -87.3% (active) | 42.6% | 70.3% | 76.3% | 7.85% (active) | -94.4% (active) | 93.4% | -5.41% (active) | 70.5% | 63.3% | 57.9% | -90.7% (active) | 60.9%
13 | C/C(=N\NC(=O)Nc1ccccc1)c1nnn(-c2ccc([N+](=O)[O-])cc2)c1C | 105% | 113% | 108% | 106% | 78.2% | 103% | 108% | 99.9% | 108% | 105% | 105% | 116% | 100% | 100% | 102% | 99.7% | 99.6% | 99.6% | 102% | 106%
14 | CC(Nc1c(C#N)cnc2ccc(-c3cncc(O)c3)cc12)c1ccccc1 (stereo not given) | 3.93% (active) | 15.3% | -34.1% (active) | 14.4% | -24.6% (active) | 2.54% (active) | -13% (active) | 0.714% (active) | 18.2% | 4.07% (active) | 4.88% (active) | 46.8% | 10.5% | -6.67% (active) | 6.74% (active) | 9.41% (active) | -89.4% (active) | -51.2% (active) | 1.56% (active) | 3.08% (active)
15 | COc1ccc(Cn2cc(C#N)c(N)c2C(C)=O)cc1 | 107% | 103% | 102% | 94.8% | 102% | 96.5% | 110% | 99.5% | 106% | 110% | 98.5% | 112% | 84.5% | 85.8% | 109% | 105% | 100% | 87.1% | 98.6% | 109%
